PubChem BioAssay AID651550 (National Center for Advancing Translational Sciences (NCATS), 2012)
About 1,100 (0.31%) of roughly 360,000 compounds were called active. Cut-off read from the data, not from the text of the source: active = activity change below about -80%; inconclusive = mostly about -51% to -80%; inactive = weaker than that. This excerpt belongs to a sample that is enriched for actives.

These compounds were tested against RAC-alpha serine/threonine-protein kinase (Homo sapiens) (UniProt P31749) (assay: HTS Assay for Inhibitors of Akt Phophorylation: Primary Screen). Details: Neuro2A IGF-stimulated pAkt S473 HTRF, 20 min; at 50 µM, active compounds read low.
From the text: The serine/threonine protein kinase Akt (protein kinase B) regulates various cellular processes, including cell survival, growth, proliferation, migration and differentiation. It has been well established that Akt is activated through two essential steps involving membrane translocation and phosphorylation. Cytosolic Akt is recruited to the plasma membrane via the interaction between the PH domain and membrane PIP3 produced by phosphoinositide-3 kinase (PI3K) upon growth factor receptor stimulation. The membrane-Akt interaction results in conformational changes of Akt, enabling its activation through phosphorylation at T308 in the kinase domain and at S473 in the C-terminal hydrophobic motif by PDK1 and mTOR-rictor complex (mTORC2), respectively. […] These findings indicate that S473 phosphorylation, as an important modulator of Akt activation, may be a valuable drug target for cell growth, survival, proliferation and differentiation. These inhibitors also may have significant therapeutic potential with fewer side effects, especially for the conditions involving hyperactive Akt signaling, such as cancer and Alzheimer's disease.
To this end, a miniaturized assay was developed to be screened against the Molecular Libraries Small Molecule Repository (MLSMR).
NIH Chemical Genomics Center [NCGC]
NIH Molecular Libraries Probe Centers Network [MLPCN]
Assay Submitter (PI): Hee-Yong Kim, National Institute on Alcohol Abuse and Alcoholism
3 uL of Neuro2A cell suspension in DMEM containing 0.5% FBS and […] antibiotics mix was plated in a white solid bottom tissue culture-treated 1536-well plate (Greiner Bio-One, Monroe, NC) at 4,500 cells per well and incubated overnight at 37 deg C. 23 nL/well of compound solutions in DMSO was added with Pintool transfer (Kalypsis, San Diego, CA) at single […] final concentration. Then, the cells were stimulated with 1.5 uL of IGF (6 nM final concentration) and incubated at 37 deg C for 20 min. The reaction was terminated by the addition of 1.5 uL blocking reagent mixed with lysis buffer (1:25 correspondingly) provided with HTRF(R) Phospho Akt (Ser473) kit (Cisbio US, Bedford, MA), with following incubation for 50 min at ambient temperature. The detection HTRF conjugates from the kit were prepared according to the protocol, pre-mixed 1:1 prior to dispensing, and 2 uL/well was added with BioRAPTR FRD dispenser (Beckman Coulter). The assay plates were incubated for 24 hours at ambient temperature, and the HTRF fluorescence was measured using Envision plate reader (PerkinElmer) with excitation at 330nm, emission at 615nm (Eu(3)-Cryptate donor signal) and 665nm (d2 acceptor signal). The ratio of […] was calculated for each well.
% is set by controls: 0 for no effect and ±100 for the full control effect.

Structure (SMILES) | activity change
CSc1ccccc1-c1nnc(-c2ccc(Cl)cc2)o1 | -0.409% (inactive)
Cc1ccc2c(C)c(C(=O)N3CCN(c4ccncc4)CC3)oc2c1C | inactive
COCc1cc(C)nc(SCC(=O)Nc2cccc(C)c2)c1C#N | inactive
Cc1ccc(N(C(=O)CNC(=O)c2ccco2)C(C(=O)NC2CCCC2)c2ccncc2)cc1 (stereo not given) | inactive
O=C(C(Cc1ccccc1)n1cccc1)N1CCN(C2CCCCC2)CC1 (stereo not given) | inactive
CCc1c(-c2ccc(F)cc2)ncn1Cc1cccc(-c2ccccc2)c1 | inactive
COc1ccc(C(CNC(=O)CSc2ccccc2)N2CCOCC2)cc1 (stereo not given) | inactive
CC1(C(=O)NS(=O)(=O)c2cccc(F)c2)CCN1C(=O)Cc1cc(F)ccc1F (stereo not given) | inactive
CCOC(=O)[C@]12CCCC=C1N(CCC1=CCCCC1)C(=O)[C@H](CC(=O)NCCCCc1ccccc1)C2 | inactive
Cc1onc(-c2ccccc2)c1C(=O)N=C(N)c1ccc(Cl)cc1 | inactive
CN(C)c1ccc(Nc2c3c4c(cccc4n(C)c2=O)C(=O)c2ccccc2-3)cc1 | inactive
O=C(C[C@H]1CC[C@H]2[C@@H](COC[C@H](O)CN2C(=O)c2ccccn2)O1)N1CCN(c2ccccc2)CC1 | inactive
CCC(c1nnnn1C1CCCC1)N(Cc1cccs1)Cc1cc2cccc(C)c2[nH]c1=O (stereo not given) | -108% (active)
COc1ccc(C)cc1NC(=O)CCS(=O)(=O)c1cccc2nonc12 | 16.6% (inactive)
O=C(COC(=O)CCC(=O)c1cccs1)NCc1ccco1 | -115% (active)
Cc1ccc(-c2c3c(=O)n(C)c(=O)n(C)c3cn2-n2cnnc2)cc1 | -111% (active)
CCC(C)CN1C(=O)CN(S(C)(=O)=O)CC1(C)C(=O)Nc1ccc2c(c1)OCCO2 (stereo not given) | inactive
CCOC(=O)CSc1nnc(CNc2ccc(F)cc2)o1 | inactive
Cc1nc2c(c(C)nn2-c2ccccc2)c(C)c1C | inactive
C=CCC1(C(=O)N(C)Cc2ccccc2)CCN(C(=O)OC(C)(C)C)CC1 | inactive
O=C(NCc1ccccc1Cl)c1csc2c1CCCCC2 | -106% (active)
CC(C)CN1C(=O)CN(S(C)(=O)=O)CC1(C)C(=O)NCc1ccccc1 (stereo not given) | inactive
CC(C)(C)n1nc2c(c1NC(=O)c1ccc(S(=O)(=O)N3CCCC3)cc1)CS(=O)C2 (stereo not given) | inactive
Cc1ccc(C(=O)NC2CCN(C(=O)Nc3ccc(F)cc3)CC2)cc1 | inactive
C=CCNc1nnc(C)c2ccccc12 | -110% (active)
C=CCNc1nc(C)nc(OC)n1 | inactive
C=C1C(=O)OC2C1CCC(C)=CCCC1(C)OC21 (stereo not given) | inactive

Structure (SMILES) | activity change
Cc1cccc(OCc2nnc(SCn3nnc4ccccc4c3=O)o2)c1 | -101% (active)
CCCCC[C@H](C)N1C[C@@H](COCc2ccccc2)Oc2cc(N3CC[C@@H](N(C)C)C3)ccc2S1(=O)=O | inactive
O=C(CCS(=O)(=O)c1cccc2nonc12)NCCc1ccccc1Cl | 2.49% (inactive)
COC(=O)c1c(C)[nH]c(C(=O)/C=C/c2ccc(Cl)cc2)c1C | inactive
O=C(NCc1ccccc1)[C@H]1C[C@@H]1[C@H](NP(=O)(c1ccccc1)c1ccccc1)c1ccccc1 | inactive
COc1cccc(-n2cc3c(c2-c2ccccc2)c(=O)n(C)c(=O)n3C)c1 | -16.8% (inactive)
c1ccc(COc2nsnc2N2CCOCC2)cc1 | inactive
CCOC(=O)CN(C(=O)CN1CCOCC1)c1ccc(Br)cc1 | 1.02% (inactive)
Cc1cc(C)cc(NS(=O)(=O)c2ccc(Oc3ncc(C(F)(F)F)cc3Cl)cc2)c1 | -13.6% (inactive)
CC(NCCO)C(=O)C12CC3CC(CC(C3)C1)C2 (stereo not given) | inactive
Cc1c(Br)c([N+](=O)[O-])nn1C(C)C(=O)Nc1nccs1 (stereo not given) | -109% (active)
CC1CCN(c2oc(-c3ccccc3F)nc2C#N)CC1 | inactive
COc1ccc(N2c3ccccc3CN(Cc3ccccc3)[C@@H](C)[C@H]2Cc2ccc(-c3ccccc3)cc2)cc1 | inactive
Cc1cccc(NC(=O)Cn2cc(C(=O)c3ccco3)c3ccccc32)c1 | 11.5% (inactive)
Cc1cc(C)cc(NC(=O)N2CCC(NC(=O)c3ccc(F)cc3)CC2)c1 | -96.8% (active)
CCOC(=O)[C@]12CCCC=C1N(CCC1=CCCCC1)C(=O)[C@H](CC(=O)N1CCSCC1)C2 | inactive
CC(=O)C[C@@H]1OC[C@H](C)N1S(=O)(=O)c1ccc(C)cc1 | inactive
CCOc1ccccc1NC(=O)CCS(=O)(=O)c1cccc2nsnc12 | inactive
CCN(CC)CCCN=C(N)N | inactive
Cc1ccc(S(=O)(=O)N(CC(=O)N2CCc3ccccc3C2)c2cccc(Cl)c2)cc1 | inactive
O=C1c2oc3ccccc3c(=O)c2C(c2cccc(O)c2)N1c1ccccn1 (stereo not given) | inactive
O=C(CN1C(=O)CCS(=O)(=O)c2ccccc21)NCc1ccc(F)cc1 | 11.8% (inactive)
CN1OC[C@@H]2CN[C@H](c3ccc(-c4ccccc4)cc3)C[C@@H]21 | inactive
Cc1nonc1NC(=O)CSc1nc2ccccc2cc1C#N | inactive
CC1(C(=O)NCc2ccccc2)CN(S(C)(=O)=O)CC(=O)N1CC(F)(F)F (stereo not given) | inactive
CCCc1nnc(NC(=O)CCC(=O)N2CCN(S(=O)(=O)c3ccc(OC)cc3)CC2)s1 | inactive
O=C1C(=O)N(CCN2CCOCC2)C(c2ccccn2)/C1=C(/O)c1ccc(Cl)cc1 (stereo not given) | -111% (active)

Structure (SMILES) | activity change
Cc1ccc2c(c1)N(C(=O)CCC(=O)NCc1cccnc1)CCO2 | inactive
COC(=O)[C@]12CCCCC=C1N(Cc1ccc3c(c1)OCO3)C(=O)[C@H](CC(=O)NCc1cccs1)C2 | inactive
CC1CCCCC1NC(=O)CCS(=O)(=O)c1cccc2nonc12 (stereo not given) | -123% (active)
O=C(Cn1cc(C(=O)c2cccs2)c2ccccc21)NCc1cccs1 | -110% (active)
C=Cc1ccc(C(=O)N2CCCC(CCC(=O)N3CCN(c4ccccn4)CC3)C2)cc1 (stereo not given) | inactive
CCc1cccc(NC(=S)N(CCN(C)C)C2CCN(C(C)C)CC2)c1 | inactive
CC(C)OC(=O)CC(=O)CC(O)c1cccc([N+](=O)[O-])c1 (stereo not given) | inactive
COc1ccc(S(=O)(=O)N[C@@H]2C=C[C@@H](CC(=O)N3CCc4ccccc4C3)O[C@@H]2CO)cc1 | inactive
COc1nc(NCc2ccc(Cl)cc2)nc(OC)n1 | 1.36% (inactive)
O=C(c1c(F)cccc1Cl)N1CCN(c2ccccn2)CC1 | inactive
CCCc1ccc(-c2csc(NC(=O)Cc3cccs3)n2)cc1 | -105% (active)
Nc1nc2ncccn2c1-c1ccccc1 | inactive
Cc1cccc(C(=O)Nc2ccc(Oc3cnccn3)cc2)c1 | inactive
Cc1nnc(N/N=C/c2ccccn2)[nH]c1=O | inactive
Cc1ccc(OCc2nc(C#N)c(N3CCCC3)o2)cc1 | -113% (active)
CC(=O)N1CCC(C(=O)Nc2nc(-c3ccccc3)ns2)CC1 | inactive
Cc1ccc(C(=O)Nc2c(-c3ccccc3)[nH][nH]c2=O)cc1 | inactive
CC(=O)Cc1nsc(NC(=O)c2csc3c2CCCC3)n1 | -104% (active)
FC(F)(F)c1cccc(-c2nc3ccccc3n2C(c2ccccc2)c2nc3ccccc3[nH]2)c1 (stereo not given) | inactive
CCn1cc(C(=O)NCC2CCCO2)c(=O)c2cc(S(=O)(=O)N3CCCCC3)ccc21 (stereo not given) | -109% (active)
COC(=O)[C@@]12C[C@@H](CC(=O)NCCCCc3ccccc3)C(=O)N(CCc3ccc(OC)c(OC)c3)C1=CCC(C)(C)C2 | inactive
Cc1cccc(OCc2nnc(SCc3nc4cc(C(F)(F)F)ccc4c(=O)[nH]3)o2)c1 | -3.13% (inactive)
O=C(N[C@H]1CC[C@H](CC(=O)N2CCCCC2)O[C@@H]1CO)c1cccc(F)c1 | inactive
c1ccc(Nc2nc(-c3ccncc3)cs2)nc1 | -89.8% (active)
O=C1C=C(c2ccc(Cl)cc2)C(=O)N1Nc1ccccc1 | -112% (active)
Cc1cccc(C)c1NC(=O)CCS(=O)(=O)c1cccc2nsnc12 | -101% (active)
Cc1ccccc1NC(=O)CSC(=O)c1ccccc1 | inactive

Structure (SMILES) | activity change
Cc1cccc(C(=O)OC(C)CN2CCN(C)CC2)c1 (stereo not given) | inactive
CCOC(=O)c1sc(NC(=O)CCN2CCOCC2)c(C(=O)OCC)c1C | -80.1% (active)
CC(=O)c1c(C)[nH]c(C(=O)N2CCN(S(=O)(=O)c3ccc(F)c(F)c3)CC2)c1C | inactive
O=C(CCn1ccc([N+](=O)[O-])n1)Nc1nccs1 | inactive
CC(=O)Cc1nsc(NC(=O)c2ccc(Cl)cc2Cl)n1 | inactive
Cc1ccc(Nc2nc(-c3ccc(O)cc3O)cs2)nc1 | inactive
CC(C)c1cc(Cn2c3ccccc3c(=O)n2C(C)Cn2cc(C3CC3)nn2)on1 (stereo not given) | inactive
COc1ccc(-c2cc3c(c4c2ccn4C)C2CCC3C2)cn1 (stereo not given) | inactive
Cc1cccc(-n2c(Cc3cc(=O)[nH]c(=O)[nH]3)nnc2SC(C)C)c1 | inactive
FC(F)(F)c1cc(-c2ccco2)nc(NCc2ccc(Cl)cc2)n1 | -102% (active)
COc1ccc(C(C(=O)Nc2c(C)cccc2C)N2CCN(c3ccc(C)cc3)CC2)cc1 (stereo not given) | inactive
O=c1[nH]n2c(=O)c3c([nH]c2c1N=Nc1ccccc1)CCC3 | inactive
Cc1cccc2nc(CNc3ccc(F)cc3)cn12 | -128% (active)
Cc1cc(OCCOc2cccc3cccnc23)c(C)cc1Cl | inactive
Cc1ccccc1Nc1nnc(C)c(=O)[nH]1 | -109% (active)
Cc1cc(NC(=O)CSc2nc3c(cc2C#N)CCCCC3)no1 | inactive
COc1cccc(-c2ccc3c(c2)N(Cc2ccccc2OC)C(=O)C(C)S3)c1 (stereo not given) | inactive
CCCCCNC(=O)C(c1ccc(OC)cc1)n1c(=O)c(-c2ccccc2)nc2ccccc21 (stereo not given) | inactive
COc1nc(Oc2ccc(=O)n(C)n2)nc(N(C)C)n1 | 6.07% (inactive)
CCOC(=O)N1CCN(C(=O)C[C@@H]2C[C@@]3(C(=O)OC)CC(C)(C)CC=C3N(Cc3ccco3)C2=O)CC1 | inactive
CCOC(=O)[C@]12CCCC=C1N(CCC1=CCCCC1)C(=O)[C@H](CC(=O)N1CCOCC1)C2 | inactive
COc1ccc(C2CC(=O)Nc3sc(=N)c4c(N)c(C#N)c(N)nc4c32)cc1OC (stereo not given) | inactive
COC(=O)C1=CN(c2c(C)cc(C)cc2C)C(N)=C(C#N)C1c1cccc(F)c1 (stereo not given) | inactive
Cc1ccc(Cc2nnc(SCC(=O)Nc3ccc(C)cc3C)[nH]c2=O)cc1 | inactive
